EZH2 inh: EZH2/PRC2 methyltransferase inhibitors, primary screen, biochemical, DELFIA time-resolved fluorescence, single point; inhibition, % at 12.5 µM; AID 651548, 2012; 57,000 tested, 0.35% active; PRC2 H3K27 methylation, DELFIA TRF, 1 h;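 active means mean inhibition of replicates at least 50% and every single replicate also reaching 50%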;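 further: dimethyl H3K27 on biotinylated H3 21-44 peptide detected by antibody; plate controls were median neutral control wells for no effect and median positive control wells for full effect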
Target sequence (Q15910 whole entry, looked up): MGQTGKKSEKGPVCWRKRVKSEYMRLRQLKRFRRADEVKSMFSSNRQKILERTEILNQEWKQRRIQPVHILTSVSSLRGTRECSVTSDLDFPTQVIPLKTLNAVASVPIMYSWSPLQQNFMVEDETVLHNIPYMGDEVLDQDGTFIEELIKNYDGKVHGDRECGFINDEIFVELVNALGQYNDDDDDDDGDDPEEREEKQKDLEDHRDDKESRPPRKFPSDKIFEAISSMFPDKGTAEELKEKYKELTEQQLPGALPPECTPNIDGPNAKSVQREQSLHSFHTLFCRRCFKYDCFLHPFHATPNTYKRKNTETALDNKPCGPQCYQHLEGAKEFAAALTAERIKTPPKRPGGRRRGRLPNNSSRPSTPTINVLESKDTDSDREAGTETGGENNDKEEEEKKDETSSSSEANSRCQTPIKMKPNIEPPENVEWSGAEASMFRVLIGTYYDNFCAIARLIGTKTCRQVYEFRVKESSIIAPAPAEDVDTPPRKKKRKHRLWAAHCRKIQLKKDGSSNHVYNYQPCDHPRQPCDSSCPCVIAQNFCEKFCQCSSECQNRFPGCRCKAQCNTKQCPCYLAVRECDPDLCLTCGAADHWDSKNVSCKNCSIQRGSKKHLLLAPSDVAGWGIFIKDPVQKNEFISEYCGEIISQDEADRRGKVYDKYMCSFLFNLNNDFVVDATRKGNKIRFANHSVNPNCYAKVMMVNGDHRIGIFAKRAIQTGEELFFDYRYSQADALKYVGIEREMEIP
Active calls of the source: *. Many of the other results were omitted from the sample, so hits are more common in it than they were.

SMILES	EZH2 inh
CC1(C)Cc2c(c(N3CCOCC3)nc3sc4c(SCc5nc6ccccc6[nH]5)ncnc4c23)CO1	0
O=C(CSc1nnc(-c2ccc(Cl)cc2)n1-c1ccc(F)cc1)Nc1ccccc1Cl	15
O=C(/C=C/c1ccc(O)c(O)c1)OCCc1ccccc1	15
Oc1ccc(/C=C/c2cc(O)cc(O)c2)cc1	-8
CC1CCC2(C)C(CC(O)C(O)C2(O)CO)C1(C)CCc1ccoc1 (stereo unspecified)	-9
CC(C)(C)/C=N/NC(=O)CCCCCCC(=O)O	11
CC(C)=CCN(CC#Cc1ccccc1)[C@H](CO)c1ccccc1	66*
CCn1c(SCC(=O)Nc2ccc(F)cc2)nnc1-c1cccs1	-5
Cc1cc([N+](=O)[O-])ccc1NC(=O)CSc1n[nH]c(-c2ccc(Cl)cc2)n1	17
O=C(CNS(=O)(=O)c1ccccc1)Nc1ccc(Cl)c(C(F)(F)F)c1	0
COC(=O)c1ccccc1NC(=O)c1ccc(COc2ccccc2)o1	53*
COc1c(O[C@@H]2O[C@H](C(=O)O)[C@@H](O)[C@H](O)[C@H]2O)cc2oc(-c3ccc(O)cc3)cc(=O)c2c1O	48
O=C1O[C@H](c2ccccc2)[C@H](c2ccccc2)N2[C@H]1[C@@H](C(=O)O)[C@]1(C(=O)Nc3ccc(C#CCCO)cc31)[C@H]2c1ccccc1OCCO	23
COc1ccccc1CC(=O)Nc1cc(Cl)ccc1C(=O)O	-2
COc1ccc([Si](C)(C)[C@@H]2[C@@H](CCO)O[C@]3(C(=O)N(C)c4c(Br)cc(C)cc43)[C@H]2C)cc1	52*
COc1ccc2c(c1)c(CC(=O)OCc1ccccn1)c(C)n2C(=O)c1ccc(Cl)cc1	56*
COc1ccc(Cl)cc1NC(=O)COc1ccc([N+](=O)[O-])cc1	10
Cc1ccc2nc(-c3ccccn3)cc(C(=O)Nc3sc4c(c3C(N)=O)CCc3ccccc3-4)c2c1	-37
O=c1c(O)c(-c2ccc(O)c(O)c2)oc2cc(O)cc(O)c12	62*
COCCOC(=O)N1C(=O)[C@@]2(c3cc(C#CC4(O)CCCCCC4)ccc31)[C@H](C(N)=O)[C@H]1C(=O)O[C@H](c3ccccc3)[C@H](c3ccccc3)N1[C@@H]2c1ccc(OCCO)cc1	-17
Cc1ccc(CC(c2nc3ccccc3[nH]2)C(C)c2nc3ccccc3[nH]2)cc1 (stereo unspecified)	-7
O=C(NO)c1cccc(C(=O)N/N=C/c2ccc3ccccc3c2)c1	6
Clc1ccc(CSc2nnc(-c3ccco3)n2Cc2ccco2)c(Cl)c1	45
COc1ccc(C)cc1NC(=O)C(C)NS(=O)(=O)c1ccc(Cl)cc1 (stereo unspecified)	-1
CO[C@@H]1CN(C)C(=O)c2ccc(NS(=O)(=O)c3cccc(F)c3)cc2OC[C@H](C)N(Cc2cc(F)ccc2F)C[C@@H]1C	54*
SMILES	EZH2 inh
Cc1ccc(NC(=O)CSc2nc3sc4c(c3c(=O)n2-c2ccccc2)CCC4)c(C)c1	-13
CC(C)CC#Cc1ccc2c(c1)O[C@@H](CN(C)Cc1ccccc1)[C@@H](C)CN([C@H](C)CO)S2(=O)=O	31
OCCCNc1nc(-c2ccccc2Cl)c2cc(Br)ccc2n1	-2
Cc1nnc(SCC(=O)Nc2ccc(Cl)cc2Cl)[nH]c1=O	-12
O=C1C[C@@H](c2ccc(O)cc2)Oc2cc(O)c([C@@H]3O[C@H](CO)[C@@H](O)[C@H](O)[C@H]3O)c(O)c21	-34
C[C@@H]1CC[C@]2(C(=O)O[C@@H]3O[C@H](CO)[C@@H](O)[C@H](O)[C@H]3O)CC[C@]3(C)C(=CCC4[C@@]5(C)C[C@@H](O)[C@H](O)C(C)(C)C5CC[C@]43C)C2[C@]1(C)O (stereo partly specified)	36
COc1ccc([Si](C)(C)[C@@H]2[C@@H](CCO)O[C@]3(C(=O)N(c4ccccc4)c4ccccc43)[C@H]2C)cc1	51*
Cc1cc(C)nc(SCC(O)COc2ccc(Cl)cc2)n1 (stereo unspecified)	4
C[C@@H]1CN([C@H](C)CO)S(=O)(=O)c2ccc(/C=C/c3ccccc3)cc2O[C@@H]1CN(C)Cc1ccc(C(=O)O)cc1	19
CC1(C)CC[C@]2(C(=O)O[C@@H]3O[C@H](CO)[C@@H](O)[C@H](O)[C@H]3O)CC[C@]3(C)C(=CCC4[C@@]5(C)CC[C@H](O[C@@H]6O[C@H](C(=O)O)[C@@H](O[C@@H]7O[C@H](CO)[C@@H](O)[C@H](O)[C@H]7O)[C@H](O)[C@H]6O[C@@H]6O[C@H](CO)[C@@H](O)[C@H](O)[C@H]6O)C(C)(C)C5CC[C@]43C)C2C1 (stereo partly specified)	11
C[C@H]1CN([C@@H](C)CO)S(=O)(=O)c2ccc(C3=CCCCC3)cc2O[C@H]1CN(C)Cc1ccccc1	56*
Clc1ccc(-n2c(SCc3nc4ccccc4s3)nnc2-c2cccs2)cc1	27
Cc1cc(N(CC(=O)Nc2cc(Cl)ccc2Cl)S(C)(=O)=O)ccc1Br	2
C[C@@H]1CN([C@@H](C)CO)C(=O)c2cc(NS(=O)(=O)c3cccs3)ccc2O[C@@H]1CN(C)Cc1ccccc1	1
COC(=O)CCCCCCC(=O)N/N=C/c1ccc(-c2cccc(Cl)c2)o1	54*
c1ccc(-c2cnc(SCc3nc4ccccc4[nH]3)[nH]2)cc1	-12
CCCCCCCCC(=O)NCc1cc(OC)c(O)cc1I	12
CCOC(=O)c1c(NC(=O)C2CC(Cl)=CCC2C(=O)O)sc2c1CC(C)CC2 (stereo unspecified)	25
COC(=O)C1=CO[C@@H](O[C@@H]2O[C@H](CO)[C@@H](O)[C@H](O)[C@H]2O)C2C1CCC2(C)O (stereo partly specified)	18
COC(=O)CCCCCCC(=O)N/N=C/c1ccc(OC)cc1O	-3
O=C(COc1ccccc1)Nc1ccc2oc(-c3ccc(Cl)cc3)nc2c1	-12
O=c1c(O[C@@H]2OC[C@H](O)[C@H](O)[C@H]2O)c(-c2ccc(O)cc2)oc2cc(O)cc(O)c12	100*
CCOc1cc(/C=N/NC(=O)c2ccccn2)ccc1O	16
COc1cc(NC(=O)COc2ccc(C)c(C)c2)ccc1NC(=O)c1ccccc1Cl	41
COC(=O)CCCCCCC(=O)N/N=C/c1cccc(OCCO)c1	6
SMILES	EZH2 inh
CCOc1ccccc1C(=O)Nc1ccc(S(=O)(=O)Nc2nc(C)cc(C)n2)cc1	-4
O=C(Nc1ccccc1[N+](=O)[O-])C1(c2ccccc2)CCN(S(=O)(=O)c2ccccc2)CC1	10
COc1ccc(/C=C/c2cc(O)cc(O[C@@H]3O[C@H](CO)[C@@H](O)[C@H](O)[C@H]3O)c2)cc1	0
COc1ccc(-c2cc(=O)c3c(O)c(OC)c(O[C@H]4O[C@H](CO[C@@H]5O[C@@H](C)[C@H](O)[C@@H](O)[C@H]5O)[C@@H](O)[C@H](O)[C@H]4O)cc3o2)cc1	-1
COc1ccccc1NC(=O)C(Cc1ccccc1)N1C(=O)C2C3c4ccccc4C(c4ccccc43)C2C1=O (stereo unspecified)	-2
O=C(CSc1nnc(-c2cccc(Cl)c2)n1-c1ccccc1)Nc1ccc(F)c(F)c1	-19
CC(C)C1CCC2(C)CCC(O)C(C)(O)C2C1OC(=O)/C=C/c1ccccc1 (stereo unspecified)	5
O=C(CCCCC(=O)N/N=C/c1cccc(O)c1O)NO	4
Cc1nnc(SCC(=O)Nc2sc3c(c2C#N)CCC(C(C)(C)C)C3)s1 (stereo unspecified)	12
COc1cccc(C#Cc2cnc3c(c2)C(=O)N([C@H](C)CO)C[C@@H](C)[C@H](CN(C)C(=O)C2CCCCC2)O3)c1	95*
C=CCOC(=O)C1=C[C@H](c2csc3ccccc23)C[C@H](OCc2ccc(CO)cc2)O1	59*
